From PubChem
The list is not random: actives were taken first. Their share in the collection is about 3.9%.
Vc quorum ag: inducers of Vibrio cholerae quorum light production without autoinducers, primary screen, BH1578 luxS cqsA deficient, single point; V. cholerae BH1578 lux reporter, luminescence, 6 h; activation, % at 18.7 µM; 350,000 tested, 0.16% active; in the data active means activation mostly above about 9.7%, no sharp cut-off
GDH-TPI counter: GDH-TPI coupling enzyme inhibitors, primary screen, artefact control for M. tuberculosis FBA inhibitor project, biochemical, absorbance, full deck. GDH-TPI coupled enzyme counterscreen, NADH absorbance. inhibition, % at 4.8 µM. 360,000 tested, 1.2% active; in the data active means inhibition above about 30%;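 further: 0% = DMSO wells and 100% = wells lacking the enzyme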
Mtb FBA inh: Mtb FBA enzyme inhibitors, primary screen, biochemical, fluorescence, strain H37Rv; 360,000 tested, 2.3% active; Fructose-bisphosphate aldolase (Mycobacterium tuberculosis (strain ATCC 25618 / H37Rv)), …; inhibition, % at 1 µM; purified M. tuberculosis FBA, fluorescence read-out; in the data active means inhibition above about 27%;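 further: 0% = vehicle and 100% = reference inhibitor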
Target sequence (P9WQA3 whole entry, looked up): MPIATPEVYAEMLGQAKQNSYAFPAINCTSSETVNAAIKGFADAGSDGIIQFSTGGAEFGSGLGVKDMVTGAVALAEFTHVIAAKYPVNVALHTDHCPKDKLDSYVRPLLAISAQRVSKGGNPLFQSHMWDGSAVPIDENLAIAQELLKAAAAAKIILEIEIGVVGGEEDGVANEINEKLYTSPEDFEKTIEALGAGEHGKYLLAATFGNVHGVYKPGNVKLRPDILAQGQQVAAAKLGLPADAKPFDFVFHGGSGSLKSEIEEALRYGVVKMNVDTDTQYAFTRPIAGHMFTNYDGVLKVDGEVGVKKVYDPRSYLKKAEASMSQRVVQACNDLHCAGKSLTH
3CLpro inhibitor: SARS-CoV 3CLpro protease inhibitors, primary screen, biochemical, quenched FRET | Replicase polyprotein 1ab (Severe acute respiratory syndrome coronavirus), P0C6X7 | recombinant SARS-CoV 3CLpro, quenched FRET peptide cleavage | inhibition, % at 6 µM | 290,000 tested, 0.14% active | AID 1706, 2009; in the data active means inhibition above about 12%
PrPC surface inh: inhibitors of human cell surface prion protein PrPC, primary screen, cell-based, TR-FRET; TR-FRET read-out; inhibition, % at 13.8 µM; 370,000 tested, 0.43% active; AID 720596, 2013; in the data active means inhibition above about 24%; further: 0% = median of the test wells and 100% = reference compound wells
Numbers without * were called inactive; i = inactive; · = not tested or not shown; + = active, no number.

SMILES | Vc quorum ag | GDH-TPI counter | Mtb FBA inh | 3CLpro inhibitor | PrPC surface inh
CCCCCN(C(=O)CN1CCC(Cc2ccccc2)CC1)c1c(N)n(CCCC)c(=O)[nH]c1=O | 0.0 | 0.3 | 6.5 | 6.3 | -4.6
COc1ccc(N(CC(=O)N/N=C/c2ccco2)S(=O)(=O)c2ccccc2)cc1Cl | -0.1 | -6.3 | 3.0 | 1.0 | -2.2
Cc1cccc2cc(/C=C3\N=C(c4ccccc4)OC3=O)c(N3CCOCC3)nc12 | 10.0 | 6.2 | -2.6 | 1.4 | -8.5
O=C(O)CSCC(=O)Nc1ccc(-c2nc3ccccc3s2)cc1 | -0.4 | 23.4 | 115.9* | 0.9 | 3.4
COc1cc(/C=N/NC(N)=S)ccc1OCC(=O)Nc1ccc(C)cc1 | 7.1 | 39.8* | 1.8 | 1.1 | 6.5
O=C(O)c1cc(N2C(=O)C3CC=CCC3C2=O)ccc1NCc1cccnc1 (stereo not drawn) | -0.4 | 10.6 | 14.6 | 2.7 | 10.3
COc1cc(/C=N/NC(=O)c2cc[n+]([O-])cc2)cc(OC)c1OC | i | 38.6* | -2.8 | -1.1 | -5.1
COc1ccc(N(C)C(=O)c2cn(C)c(=O)c3cc(OC)c(OC)cc23)cc1 | -0.1 | -8.6 | -3.0 | 0.9 | 1.3
COc1ccc(/C=C(\NC(=O)c2ccc(OC)cc2)C(=O)NC(CCSC)C(=O)O)cc1 (stereo not drawn) | i | 6.8 | 2.4 | 1.9 | -8.0
Cc1cc(-c2ccccc2)nc2oc3c(c12)NC(=O)CN(c1ccccc1)C3=O | -0.6 | 10.0 | 4.7 | -0.6 | -12.6
O=C1CC(C(=O)Nc2cccc3ccccc23)C2(CCCC2)O1 (stereo not drawn) | i | 6.2 | 3.9 | -7.0 | -0.7
CN(CCO)c1nc(N)c(C#N)c(CC#N)c1C#N | i | 33.8* | 0.8 | -0.5 | 3.3
CCOc1cc(/C=N/Nc2nn3cnnc3c3ccccc23)ccc1O | 0.6 | 32.1* | -0.8 | -5.2 | -6.7
COc1ccc(C2=NS(=O)(=O)N(C)C(C(=O)N3CCC(C)CC3)=C2)cc1 | -0.2 | 31.1* | 0.1 | -0.9 | 0.6
Cc1ccn2c(C(C)O)nnc2c1 (stereo not drawn) | i | 4.0 | 0.8 | · | 6.3
CCc1ccc(-c2cc(C(=O)O)c3ccccc3n2)s1 | -1.0 | 38.2* | 151.8* | 1.5 | -15.3
COc1ccc2cc3cc(C(=O)NCCN4CCN(Cc5ccccc5)CC4)oc3nc2c1 | -2.0 | 19.9 | + | -9.2 | -33.5
COc1cc2c3c(n(C)c(=O)c2cc1OC)-c1cc2c(cc1C3=O)OCO2 | i | 3.2 | -3.0 | · | ·
CCCCn1c(N)c(N(CC(C)C)C(=O)C2CCCO2)c(=O)[nH]c1=O (stereo not drawn) | -10.0 | 9.3 | 1.1 | · | -3.3
COCCN1Cc2cc(C(=O)OC)c3c(c2C1=O)c1cc(F)ccc1n3S(=O)(=O)c1ccc(C)cc1 | · | · | · | · | -2.1
COCCNC(=S)N/N=C(\C)c1ccccc1O | -0.1 | 30.9* | 0.8 | 2.5 | 2.2
COc1ccc(/C=N/N(CCC(=O)NC(C)(C)C)C2=NS(=O)(=O)c3ccccc32)cc1 | -0.9 | 47.0* | 5.9 | -0.6 | 4.9
CS(=O)(=O)Nc1ccc(C2=NN(S(C)(=O)=O)C(c3ccc4c(c3)OCO4)C2)cc1 (stereo not drawn) | -0.3 | 12.2 | 140.6* | 1.6 | -2.6
COc1ccc(NC(=O)NCCCCc2ccccc2)cc1OC | i | 4.5 | 0.3 | 7.1 | -1.1
COc1ccc(-n2cc3c(-c4cccc(Br)c4)nnc(C)c3n2)cc1 | -0.3 | 5.8 | 1.2 | -0.8 | 4.4
SMILES | Vc quorum ag | GDH-TPI counter | Mtb FBA inh | 3CLpro inhibitor | PrPC surface inh
Cc1cc(=O)c(C(=O)Nc2cccc(C(=O)NC3CC3)c2)nn1-c1ccccc1 | i | 9.7 | -2.4 | · | -1.8
COc1ccc(CN2CCNC(=O)C2CC(=O)N(C)CCCN2CCOCC2)cc1C (stereo not drawn) | -0.2 | 0.0 | -5.9 | 0.7 | -0.8
Cn1ncc(Cl)c1C(=O)N1CCN(c2ncccn2)CC1 | -0.2 | 3.2 | 1.5 | -1.9 | -2.7
CCOC(=O)C1(C)CCCN(C(=O)c2c(F)cccc2F)C1 (stereo not drawn) | -0.3 | -1.8 | -2.1 | · | 3.1
Cc1cc(-c2ccccc2)nc(N/N=C/c2ccc(N(C)C)cc2)n1 | -0.4 | 31.3* | -0.2 | · | -1.7
O=C(CC(c1ccccc1)c1ccccc1)Nc1ccc(C(=O)O)cc1 | -0.1 | -6.4 | 0.7 | 1.0 | -7.5
Cc1ccc(C=NNc2nc3c([nH]2)c(=O)n(C)c(=O)n3C)cc1 | i | 45.8* | 5.0 | · | -7.8
Cc1ccc(C)c(NC(=O)C2CCCN(S(=O)(=O)c3c(C)noc3/C=C/N(C)C)C2)c1 (stereo not drawn) | -3.9 | 38.5* | -4.1 | 8.0 | -2.1
Cc1nn(-c2ccccc2)c2sc(C(=O)NCCc3ccc(Cl)cc3)cc12 | · | · | · | · | 2.7
NC(=S)N/N=C/c1c(O)ccc2ccccc12 | -1.0 | 31.8* | -3.5 | -4.6 | -16.0
COCCNC(=O)/C(C#N)=C/c1cccs1 | i | 47.6* | 0.4 | 7.9 | -5.0
COCCSc1nc2sc3c(c2c(=O)n1-c1ccccc1)CCN(C)C3 | i | 31.4* | 13.5 | 2.6 | ·
C#CC[N+](C)(C)C(C#Cc1ccccc1)CC=C (stereo not drawn) | 4.2 | -2.6 | -1.2 | 1.5 | 6.7
CC(C)(C)C(=O)c1c(N)[nH]c(C(=O)c2ccccc2)c1-c1ccccc1Br | · | · | · | · | -2.5
COc1ccc(C(=O)OC(C)CN2CCOCC2)cc1OC (stereo not drawn) | -1.7 | 5.0 | 121.4* | -1.7 | 1.4
CC1=C(C(=O)N(C)C)CC(CC(=O)NC2CC2)C(=O)N1Cc1ccccc1 (stereo not drawn) | -0.2 | -7.5 | 3.6 | · | 3.6
CN(C)C(=O)c1c(-c2ccccc2)oc2ccc(O)cc12 | -3.6 | 7.2 | 18.0 | -3.3 | -3.7
COc1cc(/C=N/N2C(=O)C3C4c5ccccc5C(c5ccccc54)C3C2=O)ccc1O (stereo not drawn) | -0.6 | 34.1* | 0.6 | 1.6 | -6.8
Cc1nonc1NC(=O)CSc1nc(CCC2CCCC2)nc2ccccc12 | -0.4 | 3.4 | 1.4 | -1.3 | 5.5
COC(=O)C1=C(C)NC2=C(C(=O)CCC2)C1c1ccc(-c2ccsc2C(=O)OC)o1 (stereo not drawn) | -0.9 | 49.7* | 1.9 | 6.7 | 4.0
CC1(C(=O)Nc2cccc(Oc3ccccc3)c2)Cc2c(-c3ccc4c(c3)OCO4)ccnc2O1 (stereo not drawn) | i | -5.8 | 3.1 | · | 1.3
CN(C)c1ccc(/C=N/NC(=O)CSc2ccccn2)cc1 | i | 60.0* | 1.5 | 1.1 | 4.2
O=C(N/C(=C/c1ccc(Br)cc1)c1nc2ccccc2[nH]1)c1ccco1 | -0.4 | 31.8* | 4.8 | 4.4 | 16.9
Cc1ccc(-c2ccc(/C=N\n3cnnc3)o2)c(Br)c1 | -0.6 | 45.3* | 4.5 | 1.1 | -5.8
CCC(=O)Oc1ccc2c(c1)OC1(OC(C)=O)OC(C)CC1=C2C (stereo not drawn) | -0.4 | 21.0 | + | 0.3 | 0.8
